In experiment [1] the target is T1, Protein deacetylase HDAC6 (Homo sapiens) (UniProt Q9UBN7).
T1 sequence (whole entry): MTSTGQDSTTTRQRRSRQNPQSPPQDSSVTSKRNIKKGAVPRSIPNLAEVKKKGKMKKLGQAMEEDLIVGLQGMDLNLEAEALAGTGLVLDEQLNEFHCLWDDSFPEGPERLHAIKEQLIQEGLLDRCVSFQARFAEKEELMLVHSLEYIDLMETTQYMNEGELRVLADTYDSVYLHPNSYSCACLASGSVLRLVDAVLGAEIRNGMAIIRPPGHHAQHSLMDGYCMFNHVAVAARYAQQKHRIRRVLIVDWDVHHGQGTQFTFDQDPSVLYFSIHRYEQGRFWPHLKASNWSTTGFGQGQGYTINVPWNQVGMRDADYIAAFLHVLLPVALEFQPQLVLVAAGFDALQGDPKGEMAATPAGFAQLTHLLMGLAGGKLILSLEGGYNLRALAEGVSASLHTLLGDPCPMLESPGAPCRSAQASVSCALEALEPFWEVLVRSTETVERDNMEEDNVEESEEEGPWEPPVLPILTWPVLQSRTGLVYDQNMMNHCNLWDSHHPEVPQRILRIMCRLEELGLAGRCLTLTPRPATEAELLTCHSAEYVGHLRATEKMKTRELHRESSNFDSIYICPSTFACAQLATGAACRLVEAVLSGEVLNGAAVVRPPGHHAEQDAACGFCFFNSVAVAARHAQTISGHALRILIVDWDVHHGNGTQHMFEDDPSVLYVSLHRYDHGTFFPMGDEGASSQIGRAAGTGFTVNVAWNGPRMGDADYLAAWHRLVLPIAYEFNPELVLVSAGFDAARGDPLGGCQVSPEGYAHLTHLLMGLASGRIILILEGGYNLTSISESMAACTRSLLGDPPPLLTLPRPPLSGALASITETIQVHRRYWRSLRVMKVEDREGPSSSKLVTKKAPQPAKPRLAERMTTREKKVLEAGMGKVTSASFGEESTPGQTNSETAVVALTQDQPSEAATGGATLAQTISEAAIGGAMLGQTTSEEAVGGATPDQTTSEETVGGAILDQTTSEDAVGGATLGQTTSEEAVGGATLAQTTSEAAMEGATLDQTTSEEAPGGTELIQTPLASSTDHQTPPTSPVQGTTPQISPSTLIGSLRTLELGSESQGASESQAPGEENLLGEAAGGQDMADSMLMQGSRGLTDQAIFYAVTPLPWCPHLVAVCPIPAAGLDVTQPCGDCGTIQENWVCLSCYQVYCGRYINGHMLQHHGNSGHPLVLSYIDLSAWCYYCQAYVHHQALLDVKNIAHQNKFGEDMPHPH
The following applies: at 10 µM.

Experiment [2] deals with Protein deacetylase HDAC6 (Homo sapiens) (UniProt Q9UBN7). The following applies: at 10 µM. This is another data set of the same source.

Several values for one entry are separate records, joined by “and”; a condition that tells them apart may be missing. Equal values may be shown once. Out of some 5,600 compounds screened, about 150 (2.7%) showed an effect of 50% or more. The entries come from a sample that favours strong results as a whole. Positions of bridges follow the written chain, without caps; N, C: chain ends. Non-standard residues stand in square brackets, D forms with d. Residues, ends and D or L forms follow the SMILES beside them. *: point of attachment. NMeF = CN[C@@H](Cc1ccccc1)C(=O)O; X4 = CCC(C)C(N)C1=NC(C(=O)*)CS1; dOrn = NCCC[C@@H](N)C(=O)O

A word on the inhibition: it is the drop in the measured response relative to a control, in per cent.

On to `CC(=O)SCCC(=O)N1C(C)CCCC1C(=O)O` (centres undefined), for which the inhibition in experiment [1] came to 7.82%.

Turning to `CN(C)C(=S)SC(=S)N(C)C`, the inhibition in experiment [1] is 12.2%.

Take `COCCN(C(=O)c1cc(OC)c(OC)c(OC)c1)c1nc(-c2ccccc2)cs1`: the inhibition in experiment [1] is -3.54%.

Regarding `O=C(O)c1cc(/N=N/c2ccc(O)c(C(=O)O)c2)ccc1O`, the inhibition in experiment [1] was found to be 95.1%.

For the molecule `O=C(NCc1ccc(OC(F)(F)F)cc1)C1c2ccccc2C(=O)N1C1CCOCC1` (centres undefined), the inhibition in experiment [1] came out at 1.11%.

Turning to `NC[C@@H]1O[C@H](O[C@H]2[C@@H](O)[C@H](O[C@@H]3[C@@H](O)[C@H](N)C[C@H](N)[C@H]3O[C@H]3O[C@H](CO)[C@@H](O)[C@H](O)[C@H]3N)O[C@@H]2CO)[C@H](N)[C@@H](O)[C@@H]1O`, the inhibition in experiment [1] turned out to be 80.2%.

Regarding `C=C1C(=O)O[C@@H]2[C@H]3C(C)=CC[C@@]34O[C@@]4(C)CC[C@@H]12`, in experiment [1], the inhibition was 4.41%.

Regarding `CS(=O)(=O)c1ccc(-c2cnc(N)c(C(=O)Nc3ccccc3)n2)cc1`, the inhibition in experiment [1] was 2.63%.

For `O=C(CNC(=O)c1ccc(Cl)cc1)NO`, the inhibition in experiment [1] is 1.88%.

Regarding `O=C(/C=C/c1ccc2ccccc2n1)c1ccncc1`, in experiment [1], the inhibition was determined as 77.3%.

With `O=C(Nc1ccccc1C(=O)Nc1ccc(CCO)cc1)c1ccc([N+](=O)[O-])cc1`, in experiment [1], the inhibition was 19.2%.

For the molecule `O=C1NC(=S)NC(=O)C1C(=O)Nc1ccccc1`, the inhibition in experiment [1] came out at 95%.

Turning to `COc1ccccc1OC(=O)c1ccccc1OC(C)=O`, the inhibition in experiment [1] is -4.29%.

For `O=C(c1cc(S(=O)(=O)Nc2ccccc2F)c(F)cc1Cl)N1CCN2CCC[C@@H]2C1`, in experiment [1], the inhibition is -3.32%.

Consider `CCOC(=O)C1=C(N)Oc2ccc(Br)cc2[C@H]1[C@H](C#N)C(=O)OCC`, for which, in experiment [1], the inhibition was 13.4%.

On to `CC(=O)OCC1=C(C(=O)O)N2C(=O)[C@@H](NC(=O)CS/C(=N/C(C)C)NC(C)C)[C@H]2SC1`, for which the inhibition in experiment [1] amounted to -0.21%.

On to `O=C(O)c1ccccc1NCCc1ccccc1`, for which the inhibition in experiment [1] turned out to be 7.74%.

Turning to `Nc1ncnc2c1c(-c1cccc(OCc3ccccc3)c1)cn2[C@H]1C[C@H](CN2CCCC2)C1`, in experiment [1], the inhibition was 8.87%.

For the molecule `O=C(N[C@H]1CCN(C(=O)c2cc(C(F)(F)F)cc(C(F)(F)F)c2)[C@H](Cc2ccc(Cl)cc2)C1)c1ccnc2ccccc12`, the inhibition in experiment [1] was found to be -1.37%.

For `c1cc(-c2cnn3cc(-c4ccc(N5CCNCC5)cc4)cnc23)c2cccnc2c1`, the inhibition in experiment [1] is -3.93%.

As for `Cc1[nH]c(/C=C2\C(=O)Nc3cc(-c4ccccc4)ccc32)c(C)c1CCC(=O)O`, in experiment [1], the inhibition was 96.4%.

As to `C[C@H](N/C(=N/C#N)Nc1cccc2ncccc12)c1ccccc1`, in experiment [1], the inhibition was -5.84%.

In the case of `CC1(C)[C@@H]2C[C@H]1[C@@](C)(O)[C@@H](O)C2`, the inhibition in experiment [1] was -1.04%.

As for `O=C(NN1C(=O)[C@@H]2[C@@H]3C=C[C@@H]([C@H]4C[C@@H]34)[C@@H]2C1=O)c1ccc(C(F)(F)F)cc1`, the inhibition in experiment [1] turned out to be 3.03%.

For `CNC(=O)c1ccccc1Nc1nc(Nc2ccc3c(c2OC)CCC[C@H](N2CCN(CCO)CC2)C3)ncc1Cl`, the inhibition in experiment [1] is 83%.

Take `CC(C)(C)c1ccc(O)cc1`: the inhibition in experiment [1] turned out to be -5.54%.

For GADOBUTROL, CHEMBL2218860, the inhibition in experiment [2] is 27.5%.

Turning to `CC(C)Oc1ccc(-c2nn([C@@H](C)c3oc4ccc(F)cc4c(=O)c3-c3cccc(F)c3)c3ncnc(N)c23)cc1F`, the inhibition in experiment [1] came out at 2.17%.

Take `COc1ccc(S(=O)(=O)N2CCCN(S(=O)(=O)c3ccc(OC)c(OC)c3)CC2)cc1OC`: the inhibition in experiment [1] is -6.17%.

As to `C=CC(C)(O)CC[C@@H]1[C@@]2(C)CCCC(C)(C)C2CC[C@@]1(C)O` (some centres undefined), in experiment [1], the inhibition is -4.8%.

In the case of `Cc1c(NC(=O)c2cc3c(s2)CCCC3)cccc1-c1cn(C)c(=O)c(Nc2ccc(C3C(=O)N(C)CCN3C)cc2)n1` (racemic), in experiment [1], the inhibition amounted to -2.69%.

Take `CC(C)c1c2cc(-c3ccnc(N[C@H]4CC[C@H](NC5CCOCC5)CC4)n3)ccc2nn1C`: the inhibition in experiment [1] was 1.08%.

Take `CCCCCCCCC(=O)NCc1ccc(O)c(OC)c1`: the inhibition in experiment [1] worked out at 58.8%.

For the molecule `CN1C(=O)N(c2cc(Cl)cc(Cl)c2)C(=O)[C@@]1(C)Cc1ccc(Br)cc1`, the inhibition in experiment [1] is -0.75%.

In the case of `CC/C(=C(/CC)c1ccc(OP(=O)(O)O)cc1)c1ccc(OP(=O)(O)O)cc1`, in experiment [1], the inhibition was -0.19%.

Turning to `C[C@]12CC[C@@H](O)C[C@@H]1CC[C@@H]1[C@@H]2CC[C@]2(C)C(c3ccccc3)=CC[C@@H]12`, the inhibition in experiment [1] stood at -2.46%.

For `N=C(Nc1ccccc1)c1cccs1`, the inhibition in experiment [1] is 14.8%.

For the molecule `N=C(N)Nc1ccc(C(=O)Oc2ccc3cc(C(=N)N)ccc3c2)cc1`, the inhibition in experiment [1] came to 98.3%.

Turning to `O=C(O)c1ccccc1O`, the inhibition in experiment [1] was 3.65%.

`O=C1C[C@@]2(C(=O)N1)C(=O)N(Cc1ccc(Br)cc1F)C(=O)c1cccn12`: the inhibition in experiment [1] is -2.35%.

For the molecule `OCCCCO`, the inhibition in experiment [1] is -0.89%.

As to `CN(C)c1ccc(C(=O)NCCCCCCC(=O)NO)cc1`, the inhibition in experiment [1] is 97.6%.

Regarding `COc1cc(N2CCOCC2)ccc1Nc1ncc(Cl)c(Nc2ccccc2NS(C)(=O)=O)n1`, in experiment [1], the inhibition stood at -0.93%.

For the molecule `O=C(NNc1ccccc1)c1ccncc1`, the inhibition in experiment [1] was found to be -5.35%.

For `CS(=O)(=O)Nc1ccc(-c2coc3cc(OCc4cccc(C(=O)O)c4)ccc3c2=O)cc1`, in experiment [1], the inhibition turned out to be 57.5%.

With `CCC(C)C(N)C1=NC(C(=O)N[C@@H](CC(C)C)C(=O)N[C@H](CCC(=O)O)C(=O)N[C@H](C(=O)N[C@H]2CCCCNC(=O)[C@H](CC(N)=O)NC(=O)[C@@H](CC(=O)O)NC(=O)[C@@H](Cc3cnc[nH]3)NC(=O)[C@@H](Cc3ccccc3)NC(=O)[C@@H]([C@H](C)CC)NC(=O)[C@@H](CCCN)NC2=O)[C@@H](C)CC)CS1` (some centres undefined) (X4-L[dE]IK[dOrn][dI][dF][dH][dD]N; lactam 4-C), the inhibition in experiment [1] is 25.1%.

Turning to `CCCCC/C=C\C/C=C\CCCCCCCC(=O)NCCCC(=O)O`, the inhibition in experiment [1] is 3.98%.

In the case of `O=C(CCBr)N1CC[N+]2(CC1)CC[N+]1(CCN(C(=O)CCBr)CC1)CC2`, the inhibition in experiment [1] is 0.06%.

As to `CN(C)c1nc(N)c(C(=O)Nc2cccnc2)nc1Cl`, the inhibition in experiment [1] came out at 80.9%.

On to `CSCC[C@H](NC(=O)[C@H](CC(C)C)NC(=O)[C@@H](Cc1c[nH]c2ccccc12)NC(=O)[C@H](Cc1ccccc1)N(C)C(=O)[C@@H](Cc1c[nH]c2ccccc12)NC(=O)[C@@H](N)CCCNC(=N)N)C(N)=O` (H-R[dW][NMeF][dW]LM-NH2), for which the inhibition in experiment [1] is -6.35%.

With `COc1cc(-c2ccc(/N=N/c3ccc4c(S(=O)(=O)O)cc(S(=O)(=O)O)c(N)c4c3O)c(OC)c2)ccc1/N=N/c1ccc2c(S(=O)(=O)O)cc(S(=O)(=O)O)c(N)c2c1O`, the inhibition in experiment [1] came out at 50.8%.

On to `N=C(N)NC(=O)c1nc(Cl)c(N)nc1N`, for which the inhibition in experiment [1] is -8.95%.

With COLISTIN SULFATE, CHEMBL6067482, the inhibition in experiment [2] is -5.33% and -3.72%.

Turning to `NC(=O)c1ccc(F)c2c1C[C@@H](N(C1CCC1)C1CCC1)CO2`, the inhibition in experiment [1] is -7.93%.

The values above are taken from ChEMBL document CHEMBL4808148, “HDAC6 screening dataset using tau-based substrate in an enzymatic assay yields selective inhibitors and activators” (2021).
